Laboratory results reported in the supplement of paper PMC12669032.

What was measured:
Test in all cases: growth AUC relative to DMSO control (median of replicates) (fraction); higher = more growth (less inhibition), active = hit call of the paper
Conditions in all cases: 20 µM; 24 h;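 active = AUC reduced over 20% with Padj below 0.05 in at least 2 of 3 replicates; inactive = otherwise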
Coprococcus comes = system: Coprococcus comes
How it was run: (§1)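 Gut bacterial monocultures were grown anaerobically at 37 °C in mGAM from a starting OD600 of 0.05 with 20 µM compound (1% DMSO), in round-bottom 96-well plates under pierced gas-permeable seals, and OD600 was read hourly for 24 h. With the minimum OD set to 0, area under the growth curve was normalised to the plate median of solvent-only wells, or to row and column medians on the industrial chemical plate. Each value is the median of three biological replicates grown on separate days.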

Escherichia coli ED1a = system: Escherichia coli ED1a
How it was run: as §1

Escherichia coli IAI1 = system: Escherichia coli IAI1
How it was run: as §1

Eubacterium rectale = system: Eubacterium rectale
How it was run: as §1

[1] = system: Fusobacterium nucleatum subsp. animalis
How it was run: as §1

Lactobacillus gasseri = system: Lactobacillus gasseri
How it was run: as §1

Lactobacillus paracasei = system: Lactobacillus paracasei
How it was run: as §1

Odoribacter splanchnicus = system: Odoribacter splanchnicus
How it was run: as §1

[2] = system: Parabacteroides distasonis
How it was run: as §1

Parabacteroides merdae = system: Parabacteroides merdae
How it was run: as §1

Measured: growth AUC

CS/C(C)=N/OC(=O)N(C)SN(C)C(=O)O/N=C(\C)SC
inactive: Coprococcus comes 0.98 | Escherichia coli ED1a 1.02 | Escherichia coli IAI1 1.01 | Eubacterium rectale 1.17 | [1] 1.04 | Lactobacillus gasseri 1.05 | Lactobacillus paracasei 0.941 | Odoribacter splanchnicus 1.04 | [2] 1.03 | Parabacteroides merdae 1.03

CC1=C(C(=O)Nc2ccccc2)S(=O)(=O)CCO1
inactive: Coprococcus comes 0.986 | Escherichia coli ED1a 1.02 | Escherichia coli IAI1 0.994 | Eubacterium rectale 0.985 | [1] 0.959 | Lactobacillus gasseri 0.998 | Lactobacillus paracasei 0.981 | Odoribacter splanchnicus 0.962 | [2] 0.975 | Parabacteroides merdae 1

Cc1nc(N(C)C)nc(OC(=O)N(C)C)c1C
inactive: Coprococcus comes 1.01 | Escherichia coli ED1a 0.998 | Escherichia coli IAI1 0.992 | Eubacterium rectale 0.98 | [1] 1 | Lactobacillus gasseri 1.1 | Lactobacillus paracasei 0.978 | Odoribacter splanchnicus 1.01 | [2] 1.03 | Parabacteroides merdae 1.04

COc1cc(OC)nc(NC(=O)NS(=O)(=O)c2ncccc2C(=O)N(C)C)n1
inactive: Coprococcus comes 0.966 | Escherichia coli ED1a 1.05 | Escherichia coli IAI1 0.972 | Eubacterium rectale 0.999 | [1] 1.05 | Lactobacillus gasseri 0.93 | Lactobacillus paracasei 0.889 | Odoribacter splanchnicus 1.03 | [2] 1.02 | Parabacteroides merdae 0.988

COP(=S)(OC)Oc1cc(Cl)c(Br)cc1Cl
inactive: Coprococcus comes 0.982 | Escherichia coli ED1a 0.987 | Escherichia coli IAI1 0.965 | Eubacterium rectale 1.03 | [1] 0.952 | Lactobacillus gasseri 1.06 | Lactobacillus paracasei 0.996 | Odoribacter splanchnicus 1.02 | [2] 0.946 | Parabacteroides merdae 0.917

CC(C)C1(C)N=C(c2nc3ccccc3cc2C(=O)O)NC1=O (stereo not given)
inactive: Coprococcus comes 1.01 | Escherichia coli ED1a 0.985 | Escherichia coli IAI1 0.983 | Eubacterium rectale 0.965 | [1] 1.02 | Lactobacillus gasseri 1.03 | Lactobacillus paracasei 0.891 | Odoribacter splanchnicus 0.908 | [2] 0.986 | Parabacteroides merdae 0.997

O=C(O)COc1ccc(Cl)cc1Cl
inactive: Coprococcus comes 1.02 | Escherichia coli ED1a 1.01 | Escherichia coli IAI1 0.991 | Eubacterium rectale 0.943 | [1] 0.947 | Lactobacillus gasseri 1.08 | Lactobacillus paracasei 1.05 | Odoribacter splanchnicus 0.958 | [2] 0.988 | Parabacteroides merdae 0.982

CC#Cc1cc(C)nc(Nc2ccccc2)n1
inactive: Coprococcus comes 1.01 | Escherichia coli ED1a 0.986 | Escherichia coli IAI1 0.973 | Eubacterium rectale 1.03 | [1] 1.1 | Lactobacillus gasseri 0.844 | Lactobacillus paracasei 0.983 | Odoribacter splanchnicus 1.06 | [2] 0.945 | Parabacteroides merdae 0.991

CC1(C(=O)Nc2ccc(O)c(Cl)c2Cl)CCCCC1
inactive: Coprococcus comes 0.965 | Escherichia coli ED1a 1.01 | Escherichia coli IAI1 0.991 | Eubacterium rectale 0.973 | [1] 0.915 | Lactobacillus gasseri 1.03 | Lactobacillus paracasei 0.949 | Odoribacter splanchnicus 0.907 | [2] 1.05 | Parabacteroides merdae 0.993

CC(C)OC(=O)Nc1ccccc1
inactive: Coprococcus comes 1.03 | Escherichia coli ED1a 0.994 | Escherichia coli IAI1 1.01 | Eubacterium rectale 0.991 | [1] 1.02 | Lactobacillus gasseri 1.13 | Lactobacillus paracasei 1.04 | Odoribacter splanchnicus 0.962 | [2] 1.01 | Parabacteroides merdae 1

CC(C)N(C(=O)COc1nnc(C(F)(F)F)s1)c1ccc(F)cc1
inactive: Coprococcus comes 0.988 | Escherichia coli ED1a 1.03 | Escherichia coli IAI1 1.01 | Eubacterium rectale 1.1 | [1] 1.05 | Lactobacillus gasseri 1.04 | Lactobacillus paracasei 1.02 | Odoribacter splanchnicus 1 | [2] 0.937 | Parabacteroides merdae 0.986

C=C(C)CN(CC)c1c([N+](=O)[O-])cc(C(F)(F)F)cc1[N+](=O)[O-]
inactive: Coprococcus comes 0.985 | Escherichia coli ED1a 0.921 | Escherichia coli IAI1 0.968 | Eubacterium rectale 0.921 | [1] 0.912 | Lactobacillus gasseri 1.03 | Lactobacillus paracasei 1.14 | Odoribacter splanchnicus 1.01 | [2] 1.02 | Parabacteroides merdae 1.01

CNC(=O)Oc1ccccc1OC(CCl)OC (stereo not given)
inactive: Coprococcus comes 1.01 | Escherichia coli ED1a 1.02 | Escherichia coli IAI1 1.02 | Eubacterium rectale 1.16 | [1] 1.19 | Lactobacillus gasseri 1.04 | Lactobacillus paracasei 1.04 | Odoribacter splanchnicus 1.05 | [2] 0.988 | Parabacteroides merdae 1.06

CP(=O)(O)CC(=O)O
inactive: Coprococcus comes 0.991 | Escherichia coli ED1a 0.984 | Escherichia coli IAI1 1 | Eubacterium rectale 1.07 | [1] 0.945 | Lactobacillus gasseri 1.02 | Lactobacillus paracasei 0.871 | Odoribacter splanchnicus 0.978 | [2] 0.979 | Parabacteroides merdae 0.982
